OTUD3 inh: inhibitors of human OTUD3 deubiquitinase; Q5T2D3; purified OTUD3, Ub-rhodamine fluorescence, 2 h; inhibition, % at 25 µM; 47,000 tested, 0.7% active
UCHL1 inh: human UCHL1 deubiquitinase inhibition. P09936. AID 1645859. 47,000 tested, 0.2% active. inhibition, % at 20 µM. purified UCHL1, Ub-rhodamine cleavage fluorescence
USP10 block: inhibitors of human USP10 deubiquitinase; Q14694; inhibition, % at 20 µM; 47,000 tested, 1.1% active; purified USP10, Ub-rhodamine fluorescence, 60 min
Target sequence (Q14694 whole entry, looked up): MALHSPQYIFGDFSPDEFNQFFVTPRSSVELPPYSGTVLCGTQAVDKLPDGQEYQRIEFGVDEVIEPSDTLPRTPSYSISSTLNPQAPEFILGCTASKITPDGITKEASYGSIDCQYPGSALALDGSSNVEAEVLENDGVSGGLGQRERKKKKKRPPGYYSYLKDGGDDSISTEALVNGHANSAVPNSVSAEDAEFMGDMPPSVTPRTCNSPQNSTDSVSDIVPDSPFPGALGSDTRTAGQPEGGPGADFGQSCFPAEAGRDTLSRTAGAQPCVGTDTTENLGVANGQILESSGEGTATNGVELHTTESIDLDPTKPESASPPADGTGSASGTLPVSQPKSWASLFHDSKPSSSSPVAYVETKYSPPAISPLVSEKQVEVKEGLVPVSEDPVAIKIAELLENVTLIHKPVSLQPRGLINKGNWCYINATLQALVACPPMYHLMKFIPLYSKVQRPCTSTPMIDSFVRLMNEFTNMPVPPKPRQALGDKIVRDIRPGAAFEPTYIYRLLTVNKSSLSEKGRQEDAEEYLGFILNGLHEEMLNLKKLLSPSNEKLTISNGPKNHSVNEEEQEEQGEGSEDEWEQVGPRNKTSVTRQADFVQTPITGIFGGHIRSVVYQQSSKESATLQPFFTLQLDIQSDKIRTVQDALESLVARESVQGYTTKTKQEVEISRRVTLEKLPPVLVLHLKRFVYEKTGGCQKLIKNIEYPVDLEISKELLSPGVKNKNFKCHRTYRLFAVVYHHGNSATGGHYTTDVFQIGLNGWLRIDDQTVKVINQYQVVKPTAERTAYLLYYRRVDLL
USP7 inh: blocks human USP7 ubiquitin-rhodamine cleavage | AID 1645854 | purified USP7, Ub-rhodamine cleavage fluorescence | inhibition, % at 20 µM | 47,000 tested, 0.3% active
USP8 block: human USP8 deubiquitinase inhibition; P40818; inhibition, % at 20 µM; purified USP8, Ub-rhodamine cleavage fluorescence, 30 min; AID 1645853; 47,000 tested, 4.2% active
USP17 inh: blocks human USP17 ubiquitin-rhodamine cleavage; AID 1645855; purified USP17, Ub-rhodamine cleavage fluorescence, 3 h; 47,000 tested, 6.5% active; inhibition, % at 50 µM
Active calls of the source: *; x = no result given. A selection: hits, their analogues and other compounds. The true share with any hit is near 9.2%. Rule as the data show it: active = inhibition above about 30%; inactive = the rest.

SMILES | OTUD3 inh | UCHL1 inh | USP10 block | USP7 inh | USP8 block | USP17 inh
COc1cc(NC(=O)Cn2c(=O)[nH]c3ccccc3c2=O)cc(OC)c1 | 11 | 1 | 5 | 6 | 19 | 53*
COc1ccc(NC(=O)CCCC(=O)c2ccccc2)c(OC)c1 | 6 | -4 | 1 | 0 | 0 | 5
O=C(Nc1nc2c(s1)COCC2)c1cc(-c2ccco2)on1 | 18 | 7 | 5 | -27 | 11 | 25
Cc1c(C)n(-c2ccccc2)c2ncn(CC(=O)NCc3ccccc3F)c(=O)c12 | 0 | 5 | 17 | 10 | 34* | 7
CC1=C[C@H]2[C@H](C(C)C)CC[C@@](C)(O)[C@H]2CC1=O | 0 | -2 | -4 | -1 | 0 | -7
Cc1ccccc1OCCC(=O)Nc1cccc(S(=O)(=O)Nc2ccccc2Cl)c1 | 17 | 6 | 29 | 9 | 15 | 55*
O=C(NCCc1ccc(Cl)cc1)c1cc2ccccc2s1 | 7 | 4 | 3 | 9 | 14 | 13
COc1ccc(OCC(=O)Nc2cc(F)c3nc(N4CCOCC4)ccc3c2)cc1 | -36 | 0 | -7 | 4 | 6 | 10
COc1ccccc1OCC(=O)N1CCC(c2nc3ccccc3cc2C(N)=O)CC1 | 9 | 4 | 0 | 7 | 9 | 8
COc1cccc(C(=O)N2CCN(C(=O)c3cc4ccccc4[nH]3)CC2)c1 | -3 | 0 | 2 | -3 | 0 | -47
COc1ccc(C(CNC(=O)c2cc(-c3ccc(Cl)cc3)on2)N2CCOCC2)cc1 (configuration not stated) | 13 | -1 | 25 | 8 | 40* | x
CCn1cc(-c2nc(-c3ccccn3)no2)c(=O)c2cc(F)ccc21 | 13 | 2 | 4 | 3 | 2 | 58*
Cc1ccc(S(=O)(=O)N(C)Cc2cc3cc(C)ccc3[nH]c2=O)cc1 | 10 | 3 | -6 | 5 | -5 | 57*
Cc1nc2ccc(NC(=O)COc3ccccc3[N+](=O)[O-])cc2s1 | -2 | -3 | 10 | 6 | 44* | x
O=C(NCc1ccc2c(c1)OCO2)c1cccc(-c2cnc(N3CCCC3)nc2)c1 | 14 | 3 | 11 | 5 | 29 | 30*
O=C(Nc1ccc(F)cc1)c1cccc(-c2nc(-c3ccccc3)no2)c1 | -2 | -1 | 4 | 1 | 7 | 5
O=C(CSc1nc2ccccc2n1S(=O)(=O)c1ccc(Br)cc1)Nc1ccc([N+](=O)[O-])cc1Cl | 15 | 9 | 8 | -34 | -57 | -10
O=C(Nc1ccc(F)cc1)c1c(O)c2cccnc2n(-c2ccccc2)c1=O | -2 | 2 | 2 | 4 | 10 | 7
COc1cccc(-n2cnc3cc(C(=O)NCc4ccncc4)ccc3c2=O)c1 | 15 | 0 | 1 | 0 | 58* | 25
Cc1ccccc1N1C(=O)/C(=C\c2cccn2C)c2ccccc2C1=O | -5 | -21 | -8 | -36 | -16 | 61*
CC(C)[C@H]1CC[C@@]2(CO2)[C@H]2C(=O)OCC(C(=O)O)=C[C@H]12 | 55* | 3 | 3 | 4 | 1 | 73*
Cc1ccccc1NC(=O)CSC1=NC2(CCCCC2)Nc2ccccc21 | -11 | 0 | 3 | 2 | 37* | 22
CN1CC[C@@]2(C(=O)N3CCOCC3)CCN(S(=O)(=O)c3ccccc3)CC[C@@H]12 | -6 | -1 | 2 | -2 | -84 | -23
O=S(=O)(Nc1nnc(C2CC2)s1)c1cccc2nonc12 | 1 | 5 | 2 | 0 | -2 | 37*
CCOC(=O)c1ccc(NC(=O)C2CCCN(S(=O)(=O)N3CCCCCC3)C2)cc1 (configuration not stated) | 7 | -2 | 4 | 4 | -8 | 41*
SMILES | OTUD3 inh | UCHL1 inh | USP10 block | USP7 inh | USP8 block | USP17 inh
Cc1ccc(C(CNC(=O)c2cc(-c3cccs3)on2)N2CCCCC2)o1 (configuration not stated) | -5 | 0 | 0 | 5 | 13 | 28
COc1ccc(/C(C#N)=C\c2ccc3c(c2)OCO3)cc1 | 21 | 7 | 7 | 11 | 30* | 29
O=C(NC1CC1)c1ccc2onc(-c3coc(-c4ccccc4)n3)c2c1 | 12 | 1 | 11 | 5 | 0 | 24
Fc1ccc(CN2CCC([C@@H]3C[C@H](C(F)(F)F)n4ncnc4N3)CC2)cc1 | 9 | 1 | -1 | 3 | 12 | 1
CC(=O)c1ccc(NS(=O)(=O)c2cc(-c3nc(C)cs3)n(C)c2C)cc1 | -13 | -4 | 1 | 1 | -15 | -18
COc1ccc(CCNC(=O)COC(=O)c2ccc(N3CCCC3=O)cc2)cc1 | 3 | 0 | 5 | 6 | 30* | 84*
O=C(c1ccc2noc(-c3ccc(Cl)cc3)c2c1)N1CCN(c2ccccn2)CC1 | -12 | -1 | 9 | 1 | -41 | x
COCCN1C(=O)c2[nH]nc(-c3ccccc3O)c2C1c1cccc(OCc2ccccc2)c1 (configuration not stated) | -5 | 12 | 22 | -2 | 65* | 25
Cn1cnc2c(=O)oc3ccc(S(=O)(=O)N4CCCCC4c4cccnc4)cc3c21 (configuration not stated) | 6 | 1 | -4 | -5 | 3 | 7
Cc1ccccc1Cn1ccc(=O)n(CC(=O)NCc2ccco2)c1=O | 0 | -6 | -3 | -27 | -51 | -45
Cc1ccc(-c2nc3ncccc3o2)cc1NC(=O)COc1ccc([N+](=O)[O-])cc1 | -11 | 1 | -3 | 0 | -6 | 40*
CCOc1cc2[nH]c(=O)n(CCCC(=O)NCc3ccco3)c(=O)c2cc1OCC | 5 | -1 | 5 | 3 | 8 | 33*
CC(=O)N1CCc2c(sc(NC(=O)C3CC3)c2C(N)=O)C1 | -10 | -11 | -2 | -13 | 50* | 28
O=c1c2[nH]c3ccccc3c2ncn1CCC1=CCCCC1 | -1 | 2 | 16 | 6 | -18 | 1
Cc1cc2occ(CC(=O)N3CCCCC3c3nnc(-c4cnccn4)o3)c2cc1C (configuration not stated) | 7 | 2 | -1 | -3 | 30* | 8
CCOC(=O)c1cnc(Nc2ccccc2OC)c2ccccc12 | -23 | -4 | -2 | -6 | -11 | 8
COc1ccc(Cl)cc1NC(=O)Cn1c(=O)n(CCCCC(=O)NCCc2ccccc2)c(=O)c2ccccc21 | 14 | 0 | 43* | 2 | 42* | 14
COc1cc(Cl)ccc1Oc1ncnc2sc(C)c(C)c12 | 2 | 2 | 4 | 7 | 4 | 62*

Assay outcomes: PubChem BioAssay, Buhrlage Lab, Dana-Farber Cancer Institute and Novartis Institutes for BioMedical Research (Cambridge, Mass)
